PAFAH1B2 FP inh: inhibitors of human PAFAH1B2; inhibition, % at 3.39 µM; actives 1.2% (n = 340,000); P68402; recombinant PAFAH1B2, FP-rhodamine activity probe, fluorescence polarization;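 active means inhibition above the mean of all tested compounds plus 3 SD, cut at about 24% in these data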;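 further: 0% = enzyme with DMSO and 100% = wells lacking PAFAH1B2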
PME-1 inh: PME-1 (human) inhibition; Q9Y570; recombinant PME-1, FP-Rh probe fluorescence polarization; inhibition, % at 5.9 µM; actives 0.53% (n = 320,000); AID 2130;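 active means inhibition above the campaign mean of all compounds plus 3 SD, cut at about 26% in these data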;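 further: competitive labeling of PME-1 active site by serine hydrolase directed probe; 0% = PME-1 with DMSO and 100% = wells lacking PME-1 enzyme; inhibitors block probe labeling so polarization falls and inhibition rises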
Target sequence (Q9Y570 whole entry, looked up): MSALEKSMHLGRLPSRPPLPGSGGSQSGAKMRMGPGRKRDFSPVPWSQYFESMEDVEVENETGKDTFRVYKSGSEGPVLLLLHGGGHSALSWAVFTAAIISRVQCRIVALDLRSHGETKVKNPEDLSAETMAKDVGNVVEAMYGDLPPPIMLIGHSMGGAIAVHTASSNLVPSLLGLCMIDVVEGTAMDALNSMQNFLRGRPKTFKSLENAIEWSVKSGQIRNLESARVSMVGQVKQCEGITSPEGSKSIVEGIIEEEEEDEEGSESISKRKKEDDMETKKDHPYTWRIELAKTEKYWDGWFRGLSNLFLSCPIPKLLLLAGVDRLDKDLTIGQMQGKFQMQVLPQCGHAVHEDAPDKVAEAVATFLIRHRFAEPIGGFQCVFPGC
PAFAH2 FP inh: PAFAH2 (human) inhibition. recombinant PAFAH2, FP-rhodamine activity probe, fluorescence polarization. inhibition, % at 3.39 µM. AID 492956. actives 0.99% (n = 340,000);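 active means inhibition above the mean over all tested compounds plus 3 SD, cut at about 30% in these data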;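 further: inhibitors block probe labeling of enzyme so polarization drops; 0% = enzyme with DMSO and 100% = wells lacking PAFAH2 protein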
PAFAH1B3 FP inh: inhibitors of human PAFAH1B3. actives 0.28% (n = 340,000). Q15102. inhibition, % at 3.39 µM. recombinant PAFAH1B3, FP-rhodamine probe, fluorescence polarization;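 active means inhibition above the screen-wide average of all tested compounds plus 3 SD, cut at about 25% in these data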;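 further: 0% = enzyme with DMSO only and 100% = wells lacking PAFAH1B3 protein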
Target sequence (Q15102 whole entry, looked up): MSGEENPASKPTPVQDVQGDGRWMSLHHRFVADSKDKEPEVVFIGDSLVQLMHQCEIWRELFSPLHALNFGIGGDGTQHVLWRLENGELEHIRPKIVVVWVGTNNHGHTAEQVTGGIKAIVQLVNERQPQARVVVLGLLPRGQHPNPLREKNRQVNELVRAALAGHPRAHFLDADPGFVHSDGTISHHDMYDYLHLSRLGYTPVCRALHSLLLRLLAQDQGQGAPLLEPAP
Fam108B counter: blocks mouse Fam108B hydrolase in RBBP9 counter-screen; inhibition, % at 9.51 µM; recombinant Fam108B, FP-Rh probe fluorescence polarization; actives 0.33% (n = 300,000); AID 1947;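 active means inhibition above the screen mean inhibition plus 3 SD, computed separately per campaign, cut at about 18% in these data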;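 further: inhibitors lower polarization as less probe binds the enzyme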
pPAFAH FP inh: pPAFAH (human) enzyme inhibition; Q13093; recombinant pPAFAH, FP-rhodamine probe fluorescence polarization; inhibition, % at 3.39 µM; actives 1.5% (n = 330,000);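 active means inhibition above the mean inhibition across the screen plus 3 SD, cut at about 25% in these data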;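 further: inhibitors block binding of the rhodamine activity-based probe so polarization drops; 0% = enzyme with DMSO and 100% = wells lacking pPAFAH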
pPAFAH FP conf: pPAFAH (human) inhibition, confirmed; shares compounds with pPAFAH FP inh; recombinant pPAFAH, FP-Rh probe fluorescence polarization; inhibition, % at 3.39 µM; actives 72% (n = 2,300);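 active means mean inhibition of the triplicate above the hit cutoff set for the earlier primary screen, cut at about 25% in these data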;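 further: 0% = enzyme with DMSO and 100% = wells lacking pPAFAH enzyme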
Active calls of the source: *; / = no result shown. An excerpt weighted towards active compounds, which were near 2.8% of everything screened.

SMILES | PAFAH1B2 FP inh | PME-1 inh | PAFAH2 FP inh | PAFAH1B3 FP inh | Fam108B counter | pPAFAH FP inh | pPAFAH FP conf
COc1ccccc1N=C1NC(=O)/C(=C/c2ccc(N(C)C)cc2)S1 | 0.2 | 2.2 | 11.0 | 12.8 | -3.1 | 19.8 | /
O=C(N/N=C/c1ccc(Sc2ccccn2)o1)c1cc2ccccc2cc1O | 8.7 | -41.6 | 0.1 | 18.9 | 14.4 | 52.5* | 56.4*
O=C1c2ccc(-c3ccc(F)cc3OCc3ccccc3)cc2S(=O)(=O)c2cccc(C(=O)N3CCN(c4ncc(Cl)cc4Cl)CC3)c21 | -6.0 | / | 1.6 | 4.4 | / | 37.4* | 25.4*
O=C1c2cccc3c(N4CCCCC4)ccc(c23)C(=O)N1c1ccccn1 | 2.9 | -4.8 | 1.1 | -6.4 | 2.9 | 3.7 | /
Cc1ccc(C)c(NS(=O)(=O)c2ccc(OCC(=O)NCc3ccco3)cc2)c1 | 6.7 | -5.7 | 3.9 | -3.5 | -2.8 | 39.3* | 21.8
S=c1[nH]nc(-c2cc(-c3ccccc3)n[nH]2)n1/N=C/c1ccc(Br)s1 | 9.9 | 23.5 | 27.0 | 13.9 | 8.8 | 53.7* | 70.0*
Cc1ccc(S(=O)(=O)N[C@H](C(=O)OCC(=O)N2N=C(c3ccc(Cl)cc3)CC2c2ccco2)C(C)C)cc1 (some centres not stated) | -7.9 | -12.7 | 1.0 | 0.2 | -8.7 | 40.4* | 9.1
COC(=O)c1[nH]c2cc(OC)ccc2c1NC(=O)CCN1CCCCC1 | 1.1 | -5.1 | 0.8 | -2.2 | -1.2 | 39.4* | 8.8
CC(Oc1ccc2c3c(c(=O)oc2c1)CCCC3)C(=O)NCC1CCC(C(=O)O)CC1 (configuration not stated) | 6.1 | -5.2 | -2.5 | 1.6 | -0.7 | 4.9 | /
Cc1cccc(C(C)C)c1NC(=O)C(C)OC(=O)Cn1cnc2c1c(=O)n(C)c(=O)n2C (configuration not stated) | 0.6 | -4.4 | 0.8 | -6.1 | -1.9 | 3.1 | /
CCC(=O)Nc1ccc2c(c1)Cc1cc([N+](=O)[O-])ccc1-2 | -3.7 | / | 1.3 | 9.2 | / | / | /
CC1CCCCC1NC(=O)c1cccc(N2C(=O)C3C4C=CC(C4)C3C2=O)c1 (configuration not stated) | 9.0 | -1.5 | -13.7 | 2.7 | -0.6 | 1.9 | /
COc1ccccc1NC(=O)c1cnc(SCC(=O)NCCc2ccccc2)n(C)c1=O | 2.6 | -0.7 | -5.5 | 0.7 | -1.3 | -0.8 | /
Cn1ccc2cc(NC(=O)Nc3cccnc3)ccc21 | 5.5 | 11.6 | -16.3 | 19.8 | 4.1 | 36.6* | 7.3
Cc1ccc(/C=C2/SC(=S)N(C3CCCCC3)C2=O)o1 | -1.2 | -11.5 | 11.0 | -2.8 | 6.0 | 37.4* | 11.0
CN(C)C1(CNC(=O)c2cccc(S(=O)(=O)Nc3ccc(Br)cc3)c2)CCCCC1 | 3.8 | 1.3 | -2.8 | -2.0 | 1.6 | 42.8* | 42.1*
CC[C@@]1(C(=O)OC)N[C@H](CN(C)C(=O)Nc2ccc(Cl)cc2)[C@@H]2C(=O)N(Cc3ccccc3)C(=O)[C@@H]21 | 6.8 | / | 5.7 | 5.8 | / | 0.7 | /
O=C1c2ccc(-c3ccc(F)cc3OCc3ccccc3)cc2S(=O)(=O)c2cccc(C(=O)N3CCN(c4ncc(Br)cn4)CC3)c21 | -4.0 | / | -5.6 | -7.8 | / | 42.8* | 32.4*
COc1cc2c(cc1OC)C(COc1ccc([N+](=O)[O-])cc1)N(C(C)=O)CC2 (configuration not stated) | 2.0 | -5.1 | -4.2 | 10.2 | 3.7 | 5.4 | /
O=C(O)c1cccc2c(-c3ccccc3)c(-c3ccccc3)[nH]c12 | 48.1* | 8.0 | -4.3 | -1.9 | 5.9 | 52.2* | 46.4*
O=C(CSc1n[nH]c(-c2ccccc2)n1)c1ccc(O)c(O)c1 | 7.2 | -3.5 | 23.1 | 20.2 | 2.2 | 42.3* | 67.7*
COc1ccc(-c2ccc3c(c2)S(=O)(=O)c2cccc(C(=O)N4CCN(c5ccc(Cl)cn5)CC4)c2C3=O)cc1OC | 5.4 | / | 61.6* | -4.4 | / | 36.4* | 48.9*
O=C1c2ccccc2CSc2c(O)cccc21 | / | -5.0 | / | / | 4.3 | 2.4 | /
O=C(Nc1cnc2ccccc2c1)c1ccncc1 | 3.6 | 2.6 | 0.5 | 3.7 | -0.5 | 51.6* | 5.3
COc1cccc(OCc2cc(/C=N/Nc3ccc(C(=O)O)cc3)ccc2OC)c1 | -0.1 | 9.9 | 14.6 | -1.2 | 13.8 | 39.1* | 64.8*
SMILES | PAFAH1B2 FP inh | PME-1 inh | PAFAH2 FP inh | PAFAH1B3 FP inh | Fam108B counter | pPAFAH FP inh | pPAFAH FP conf
O=C(O)COc1ccccc1/C=C1\SC(=S)N(NC(=O)c2ccccc2O)C1=O | -1.3 | 3.2 | 26.1 | -13.0 | 0.1 | 9.6 | /
N#Cc1c(NC(=O)c2ccccc2Cl)n(Cc2ccccc2)c2nc3ccccc3nc12 | 53.1* | 12.1 | 64.3* | 63.3* | 11.9 | 38.4* | 34.8*
O=C(Nc1cc(Cl)ccc1N1CCOCC1)C1=COCCO1 | 4.1 | -1.5 | -2.1 | 3.5 | -0.1 | 3.7 | /
O=C1/C(=C\c2ccco2)SC(=S)N1C1CCS(=O)(=O)C1 (configuration not stated) | / | -0.4 | / | / | 1.2 | 22.7 | /
Cc1ccc(S(=O)(=O)N2[C@@H](c3ccc(C(C)(C)C)cc3)C(C(=O)O)=CC[C@H]2c2ccc(Cl)cc2)cc1 | 89.6* | / | -2.0 | -5.6 | / | 37.4* | 54.1*
O=C(COC(=O)c1ccc(NS(=O)(=O)c2cccs2)cc1)NCc1ccco1 | 2.9 | -7.2 | 40.4* | -4.5 | 1.8 | 41.5* | 29.5*
CCOC(=O)C(C(=O)OCC)c1cc(Br)c2noc3c2c1C(=O)c1ccccc1-3 | 7.2 | 23.4 | 28.4 | 22.3 | 7.2 | 70.0* | 10.9
CC(Sc1nncn1C)C(=O)Nc1ccc(N2CCCCC2)cc1 (configuration not stated) | 1.0 | 1.7 | -6.3 | 6.0 | / | -4.7 | /
CCOC(=O)C1=C(C)NC(C)=C(C(=O)OCC)C1C(=O)OCC(=O)NCCc1ccccc1 | 7.9 | / | 4.2 | 0.5 | / | 7.0 | /
COc1ccc([C@@H]2CC=C(C(=O)O)[C@H](c3cccc(Cl)c3)N2S(=O)(=O)c2ccc(C)cc2)cc1OC | 8.3 | -1.8 | 4.1 | -2.0 | 1.6 | 8.5 | /
O=C(Nc1nc2c(s1)CN(Cc1ccccc1)CC2)c1c(F)cccc1F | -3.8 | -10.1 | -7.4 | -0.7 | -9.6 | 62.0* | 2.3
COc1cc2nc(CN3CCOCC3)n(CC(=O)N3CCCCCC3)c(=O)c2cc1OC | 1.5 | 4.0 | 2.1 | 2.8 | -3.5 | 55.6* | 4.9
Oc1ccc(-c2csc(Nc3cccc4ccccc34)n2)cc1O | 2.1 | 8.8 | 15.8 | 7.2 | 2.4 | 72.4* | 66.2*
Cc1cccc(NC(=O)c2ccc([N+](=O)[O-])s2)n1 | 1.6 | -0.8 | -1.1 | 3.0 | 3.2 | -2.7 | /
O=C(NCc1ccccc1)c1nnc(CS(=O)(=O)c2ccccc2)o1 | 5.1 | -4.0 | 6.6 | -1.2 | -3.9 | 63.2* | -2.0
COc1ccc(Cl)c(NCCC(=O)O)c1 | 4.5 | 3.3 | -0.3 | -9.8 | 0.7 | 2.3 | /
